Experimental data from PubChem BioAssay (NCATS).
Results filed as inconclusive are left out. The source made the active and inactive calls. Unless noted, the call rests on the fitted dose curve; in most records, active means well fitted curve in the direction sought with a large enough effect; inconclusive means small, poorly fitted or top-dose-only effect, or another doubt; inactive means no such curve, though single readings can be large; an effect the other way counts as inactive or inconclusive.

Legend:
[1] = target: Cellular tumor antigen p53 (Homo sapiens) (UniProt P04637); assay: Primary qHTS for small molecule compounds that upregulate eGFP-tagged delta133p53alpha (in N-terminal) cells. (AID 2060322); details: NCI-H358 eGFP-delta133p53alpha fluorescence, 24 h; activation: active compounds read high;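 further: cells pre-induced with doxycycline then dosed without doxycycline; series mostly up to about 56 µM; 0% = DMSO vehicle and 100% = reference activator; nearly all actives have a fitted effect of over 75% in size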
Sequence of Cellular tumor antigen p53 (Homo sapiens) (P04637 whole entry, looked up): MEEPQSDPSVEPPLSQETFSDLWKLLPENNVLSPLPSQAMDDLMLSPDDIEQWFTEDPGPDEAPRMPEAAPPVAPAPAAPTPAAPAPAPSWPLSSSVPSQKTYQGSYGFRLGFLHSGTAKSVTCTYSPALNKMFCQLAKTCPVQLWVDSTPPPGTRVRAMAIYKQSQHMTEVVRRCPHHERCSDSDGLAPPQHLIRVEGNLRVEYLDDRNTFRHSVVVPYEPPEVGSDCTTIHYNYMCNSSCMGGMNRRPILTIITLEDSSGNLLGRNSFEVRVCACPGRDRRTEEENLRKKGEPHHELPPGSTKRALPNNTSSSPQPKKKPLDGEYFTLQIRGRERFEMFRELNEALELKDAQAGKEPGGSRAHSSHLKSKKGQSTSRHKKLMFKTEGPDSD
Outline: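 NCI-H358 cells pre-induced 24 h with 10 ng/ml doxycycline for eGFP-delta133p53alpha, plated dox-free and exposed 24 h at 37C to titrated compounds. Fixed, Hoechst-stained; gated GFP peak intensity by laser scanning cytometry, normalized to DMSO (0%) and 57.5 uM 5-azacytidine (100%).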

[2] = BET inhibitor-based combinations targeting novel dependencies in MECOM-rearranged (r) AML: SET-2 cell line (AID 2202231); details: SET-2 AML cells viability, CellTiter-Glo luminescence, 48 h; viability: active compounds read low, concentration not given here; further: nearly all actives have a fitted effect of over 35% in size; further: potency means the concentration at half of the fitted maximal effect;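 on viability: plate controls were DMSO treated cells for no effect and wells without cells for full effect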
Outline: (§1)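 A 48 hr incubation preceded viability reading by CellTiter-Glo, with 15 min room-temperature development. Dose series had 11 points; normalization used DMSO and empty wells; AUC was computed and mean-centered per line as Z-AUC.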

[3] = BET inhibitor-based combinations targeting novel dependencies in MECOM-rearranged (r) AML: MV-4-11 cell line (AID 2202233); further: nearly all actives have a fitted effect of over 45% in size; further: potency means the concentration at half of the fitted maximal effect
Outline: (§2)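 Each compound is tested in an 11-point concentration series against 500 seeded cells/well for 48 hr. The luminescent viability signal is normalized to DMSO and blank wells, then reduced to AUC and a cell-line-centred Z-AUC.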

[4] = BET inhibitor-based combinations targeting novel dependencies in MECOM-rearranged (r) AML: HNT-34 cell line (AID 2202234); further: nearly all actives have a fitted effect of over 35% in size; further: potency means the concentration at half of the fitted maximal effect
Outline: as §2

[5] = BET inhibitor-based combinations targeting novel dependencies in MECOM-rearranged (r) AML: AML-191 cell line (AID 2202236; further: nearly all actives have a fitted effect of over 35% in size; further: potency means the concentration at half of the fitted maximal effect)
Outline: as §1

[6] = BET inhibitor-based combinations targeting novel dependencies in MECOM-rearranged (r) AML: AML-194 cell line (AID 2202237; further: nearly all actives have a fitted effect of over 40% in size; further: potency means the concentration at half of the fitted maximal effect)
Outline: as §1

[7] = BET inhibitor-based combinations targeting novel dependencies in MECOM-rearranged (r) AML: UCSD-AML1 cell line (AID 2202235); further: nearly all actives have a fitted effect of over 40% in size; further: potency means the concentration at half of the fitted maximal effect
Outline: as §2

[8] = BET inhibitor-based combinations targeting novel dependencies in MECOM-rearranged (r) AML: OCI-AML3 cell line (AID 2202232); details: Potency: OCI-AML3 viability; further: nearly all actives have a fitted effect of over 35% in size; further: potency means the concentration at half of the fitted maximal effect
Outline: as §1

[9] = target: Cellular tumor antigen p53 (Homo sapiens) (UniProt P04637); assay: Primary qHTS for small molecule compounds that upregulate eGFP-tagged delta133p53alpha (in C-terminal) cells. (AID 2060324); further: potency means the concentration at half of the fitted maximal effect
Outline: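 Concentration-response screen: compounds titrated onto pre-induced NCI-H358 D133p53a-eGFP cells, incubated one day, fixed with 3.5% PFA. Per-cell GFP peak intensity was gated, then normalized against intraplate controls.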

[10] = target: Aldehyde dehydrogenase, mitochondrial (Homo sapiens) (UniProt P05091); assay: qHTS for Inhibitors of the Aldehyde Dehydrogenase Family (ALDH2) Validation screens (AID 2061302; active means well fitted inhibition curve with a large enough effect; title and protocol of this record describe different tests;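 further: plate controls were DMSO vehicle for no effect and maximal DPI positive control response for full effect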)
[11] = target: Retinaldehyde dehydrogenase 3 (Homo sapiens) (UniProt P47895); assay: qHTS for Inhibitors of the Aldehyde Dehydrogenase Family (ALDH1A3) Validation screen (AID 2061312); further: on the % scale 0 is the no-effect control and ±100 the full control effect; nearly all actives have a fitted effect of over 45% in size
[12] = target: Aldehyde dehydrogenase, mitochondrial (Homo sapiens) (UniProt P05091); assay: qHTS for Inhibitors of the Aldehyde Dehydrogenase Family (ALDH2) Confirmatory screens (AID 2061303; active means well fitted inhibition curve with a large enough effect; title and protocol of this record describe different tests; further: nearly all actives have a fitted effect of over 45% in size; further: potency means the concentration at half of the fitted maximal effect; on activity change, negative = inhibition: on the % scale 0 is the no-effect control and ±100 the full control effect)
[13] = target: Aldehyde dehydrogenase, mitochondrial (Homo sapiens) (UniProt P05091); assay: qHTS for Inhibitors of the Aldehyde Dehydrogenase Family (ALDH2) Primary screen (AID 2061308); further: nearly all actives have a fitted effect of over 55% in size; further: potency means the concentration at half of the fitted maximal effect;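 on activity change, negative = inhibition: plate controls were vehicle for no effect and reference inhibitor for full effect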
[14] = target: Retinaldehyde dehydrogenase 3 (Homo sapiens) (UniProt P47895); assay: qHTS for Inhibitors of the Aldehyde Dehydrogenase Family (ALDH1A3) Confirmatory screens (AID 2061311); further: nearly all actives have a fitted effect of over 60% in size; further: potency means the concentration at half of the fitted maximal effect; on activity change, negative = inhibition: on the % scale 0 is the no-effect control and ±100 the full control effect
[15] = target: Retinaldehyde dehydrogenase 3 (Homo sapiens) (UniProt P47895); assay: qHTS for Inhibitors of the Aldehyde Dehydrogenase Family (ALDH1A3) Primary screen (AID 2061315);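 further: plate controls were DMSO vehicle for no effect and reference inhibitor for full effect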
[16] = qHTS for Inhibitors of the Aldehyde Dehydrogenase Family (ALDH1A2, ALDH1A3, ALDH2, ALDH3A1) (AID 2061307); further: nearly all actives have a fitted effect of over 50% in size; on activity change, negative = inhibition: on the % scale 0 is the no-effect control and ±100 the full control effect
[17] = target: Retinal dehydrogenase 2 (Homo sapiens) (UniProt O94788); assay: qHTS for Inhibitors of the Aldehyde Dehydrogenase Family (ALDH1A2) Confirmation screens (AID 2061314); further: nearly all actives have a fitted effect of over 65% in size; further: potency means the concentration at half of the fitted maximal effect
[18] = target: Aldehyde dehydrogenase 1A1 (Homo sapiens) (UniProt P00352); assay: qHTS for Inhibitors of the Aldehyde Dehydrogenase Family (ALDH1A1) Confirmatory screens (AID 2061316); further: potency means the concentration at half of the fitted maximal effect; nearly all actives have a fitted effect of over 65% in size

CCCC[N+]1(C)[C@H]2CC(OC(=O)[C@H](CO)c3ccccc3)C[C@H]1[C@H]1O[C@H]12 (stereo partly specified)
inactive: activation [1] -13.2% | viability [2] 109% | Potency [3] | Potency [4] | Potency [5] | Potency [6]

CCCCCC[C@H]1C(=O)O[C@H](C)[C@H](NC(=O)c2cccc(NC=O)c2O)C(=O)O[C@@H](C)[C@@H]1OC(=O)CC(C)C
active: Potency [3] 1320 nM | Potency [5] 263 nM
inactive: activation [1] -21.7% | Potency [7]

O=S(=O)(CC1CS1)c1ccc(Oc2ccccc2)cc1 (stereo unspecified)
inactive: activation [1] -10.4%
active: Potency [8] 16600 nM | Potency [3] 11800 nM | Potency [4] 20900 nM

C#C[C@]1(O)C=C[C@H]2[C@@H]3CCC4=CC(=O)CC[C@@H]4[C@H]3CC[C@@]21CC
active: Potency [3] 18600 nM
inactive: activation [1] 10.7% | viability [2] 95.4% | Potency [7] | Potency [5] | Potency [6]

C[C@]12CC[C@H]3[C@@H](CCC4=CC(=O)CC[C@@]43C)[C@H]1CC[C@H]2OC(=O)CCC1CCCC1
inactive: activation [1] 28.3% | viability [2] 96.4% | Potency [3] | Potency [6]

C[C@]12CCC(=O)C(O)=C1CC[C@@H]1[C@@H]2CC[C@]2(C)C(=O)CC[C@@H]12
inactive: activation [1] 6.69% | viability [2] 97.8% | Potency [4] | Potency [7] | Potency [6]

CCCN1CCC[C@@H](c2cccc(O)c2)C1
inactive: Potency [9] | Potency [10] | Potency [11]

COC[C@@H](NC(C)=O)C(=O)NCc1ccccc1
inactive: activation [1] -5.83% | Potency [3] | Potency [4] | Potency [7] | Potency [6]

Clc1ccccc1C(c1ccccc1)(c1ccccc1)n1cccn1
inactive: activation [1] 8.55% | viability [2] 90.1% | Potency [8] | Potency [4] | Potency [5] | Potency [6]

Ic1ccccc1CNC1C2CCN(CC2)C1C(c1ccccc1)c1ccccc1 (stereo unspecified)
inactive: Potency [10] | Potency [11]

CCOc1ccc(CCNC(=O)c2cc3cccnc3n2Cc2cccc(C)n2)cc1OCC
inactive: Potency [12] | Potency [13] | activity change, negative = inhibition [14] -11.9% [at 0.022 µM] | Potency [15]

N#Cc1c(-c2ccc([N+](=O)[O-])o2)no[n+]1[O-]
active: Potency [12] 2820 nM | Potency [16] 10100 nM | Potency [13] 3160 nM | Potency [14] 7940 nM | Potency [17] 15800 nM | Potency [18] 2250 nM

NCC(CC(=O)O)c1ccc(Cl)cc1 (stereo unspecified)
inactive: Potency [10] | Potency [11]

CNc1ccc2oc(C[C@H]3O[C@@]4(CC[C@H]3C)O[C@H]([C@H](C)C(=O)c3ccc[nH]3)[C@H](C)C[C@H]4C)nc2c1C(=O)O
inactive: Potency [10] | Potency [11]

CN1C(=O)CCS(=O)(=O)C1c1ccc(Cl)cc1 (stereo unspecified)
inactive: Potency [10] | Potency [11] | Potency [4] | Potency [5] | Potency [6]

[Cl-].[Cl][Pt].[NH2-].[NH2-].c1ccncc1
inactive: Potency [10]

C[C@@H]1O[C@@H](O[C@H]2C[C@@H](O)[C@]3(CO)[C@H]4[C@H](O)C[C@]5(C)[C@@H](C6=CC(=O)OC6)CC[C@]5(O)[C@@H]4CC[C@]3(O)C2)[C@H](O)[C@H](O)[C@H]1O
active: Potency [2] 74.2 nM | Potency [8] 66.1 nM | Potency [3] 118 nM | Potency [4] 93.4 nM | Potency [7] 83.3 nM | Potency [5] 83.3 nM
inactive: Potency [10] | Potency [13] | Potency [11] | Potency [15]

Cc1c2ccncc2c(C)c2c1[nH]c1ccccc12
inactive: Potency [10] | Potency [11]
active: Potency [9] 30100 nM

CCC1(c2ccc(N)cc2)CCC(=O)NC1=O (stereo unspecified)
inactive: Potency [10] | Potency [11] | viability [2] 114% | Potency [3] | Potency [7] | Potency [5] | Potency [6]

CN1CCN(c2cnc3c(O)ccc(C(=O)O)c3c2)CC1
inactive: Potency [12] | Potency [16] | Potency [13] | Potency [15]
active: Potency [14] 12700 nM

C=C(C)[C@H]1CN[C@H](C(=O)O)[C@H]1CC(=O)O
inactive: Potency [10] | Potency [11]

CC(C)N(CCC(C(N)=O)(c1ccccc1)c1ccccn1)C(C)C (stereo unspecified)
inactive: Potency [10] | Potency [13] | Potency [11] | Potency [15]

CC(Cc1ccc(O)cc1)NCC(O)c1cc(O)cc(O)c1 (stereo unspecified)
inactive: Potency [10] | Potency [11]

O=C1/C(=C/c2ccccc2)C[C@@]2(O)[C@H]3Cc4ccc(O)c5c4[C@@]2(CCN3CC2CC2)[C@H]1O5
active: Potency [9] 21300 nM
inactive: Potency [10] | Potency [11]

CC(Cc1ccc(OCC(=O)O)cc1)NCC(O)c1cccc(Cl)c1 (stereo unspecified)
inactive: Potency [9] | Potency [10] | Potency [11]

C[N+](C)(C)CC(=O)O
inactive: Potency [10]

C=CCN1CCC23c4c5ccc(O)c4O[C@H]2C(=O)CC[C@@]3(O)C1C5 (stereo partly specified)
inactive: Potency [10] | Potency [11]

COC(=O)C1=CCCN(C)C1
inactive: Potency [10] | Potency [11]

CCOc1ccc(CCNC(=O)c2cc3ncccc3n2Cc2cccc(C)n2)cc1OCC
inactive: Potency [12] | Potency [16] | Potency [13] | Potency [17] | Potency [15]

C=C(C)[C@H]1Cc2c(ccc3c2O[C@@H]2COc4cc(OC)c(OC)cc4[C@@H]2C3=O)O1
active: Potency [2] 1180 nM | Potency [8] 332 nM | Potency [3] 417 nM | Potency [7] 934 nM | Potency [5] 934 nM | Potency [6] 934 nM
inactive: Potency [10]
